# Measurements: ChEMBL document CHEMBL2218924, “A broad activity screen in support of a chemogenomic map for kinase signalling research and drug discovery” (Biochem J, 2013)
# Experiments:
# [1] = target: T1, Serine/threonine-protein kinase TBK1 (Homo sapiens) (UniProt Q9UHD2); conditions: at 1 µM
# T1 sequence (whole entry): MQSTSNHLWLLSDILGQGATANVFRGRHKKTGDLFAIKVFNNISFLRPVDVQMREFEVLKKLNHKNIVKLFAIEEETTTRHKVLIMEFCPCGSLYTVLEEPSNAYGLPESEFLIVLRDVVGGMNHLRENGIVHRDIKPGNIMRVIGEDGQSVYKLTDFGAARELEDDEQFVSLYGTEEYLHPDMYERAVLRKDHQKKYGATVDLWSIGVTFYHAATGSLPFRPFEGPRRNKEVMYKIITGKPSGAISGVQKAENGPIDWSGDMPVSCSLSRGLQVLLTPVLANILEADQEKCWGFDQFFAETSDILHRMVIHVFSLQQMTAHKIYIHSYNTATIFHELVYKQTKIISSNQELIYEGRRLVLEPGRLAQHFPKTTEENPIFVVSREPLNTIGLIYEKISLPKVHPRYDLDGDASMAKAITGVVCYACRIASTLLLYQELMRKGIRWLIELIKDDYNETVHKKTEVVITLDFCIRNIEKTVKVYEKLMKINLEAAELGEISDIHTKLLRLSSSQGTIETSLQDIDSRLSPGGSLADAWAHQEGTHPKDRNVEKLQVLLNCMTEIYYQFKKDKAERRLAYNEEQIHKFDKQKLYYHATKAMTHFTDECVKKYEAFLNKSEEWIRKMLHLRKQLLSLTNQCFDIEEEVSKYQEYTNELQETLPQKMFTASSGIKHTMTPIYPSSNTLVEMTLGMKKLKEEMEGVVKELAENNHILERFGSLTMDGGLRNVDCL
# [2] = target: T1, Serine/threonine-protein kinase TBK1 (Homo sapiens); conditions: at 10 µM
# [3] = target: T2, TGF-beta receptor type-1 (Homo sapiens) (UniProt P36897); conditions: at 1 µM
# T2 sequence (whole entry): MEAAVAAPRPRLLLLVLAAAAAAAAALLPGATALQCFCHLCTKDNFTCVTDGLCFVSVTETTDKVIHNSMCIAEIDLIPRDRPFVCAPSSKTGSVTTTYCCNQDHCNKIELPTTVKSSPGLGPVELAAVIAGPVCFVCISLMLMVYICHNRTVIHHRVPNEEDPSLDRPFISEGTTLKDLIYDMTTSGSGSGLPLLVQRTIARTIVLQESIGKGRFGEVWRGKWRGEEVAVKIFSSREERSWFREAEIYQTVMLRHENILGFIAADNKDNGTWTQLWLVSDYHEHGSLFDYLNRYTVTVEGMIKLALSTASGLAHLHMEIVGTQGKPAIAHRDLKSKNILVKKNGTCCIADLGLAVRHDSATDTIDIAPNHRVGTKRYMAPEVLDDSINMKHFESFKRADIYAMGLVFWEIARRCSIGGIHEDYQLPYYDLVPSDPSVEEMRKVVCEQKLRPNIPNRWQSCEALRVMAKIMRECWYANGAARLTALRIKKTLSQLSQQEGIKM
# [4] = target: T2, TGF-beta receptor type-1 (Homo sapiens); conditions: at 10 µM
# [5] = target: T3, Inhibitor of nuclear factor kappa-B kinase subunit alpha (Homo sapiens) (UniProt O15111); conditions: at 1 µM
# T3 sequence (whole entry): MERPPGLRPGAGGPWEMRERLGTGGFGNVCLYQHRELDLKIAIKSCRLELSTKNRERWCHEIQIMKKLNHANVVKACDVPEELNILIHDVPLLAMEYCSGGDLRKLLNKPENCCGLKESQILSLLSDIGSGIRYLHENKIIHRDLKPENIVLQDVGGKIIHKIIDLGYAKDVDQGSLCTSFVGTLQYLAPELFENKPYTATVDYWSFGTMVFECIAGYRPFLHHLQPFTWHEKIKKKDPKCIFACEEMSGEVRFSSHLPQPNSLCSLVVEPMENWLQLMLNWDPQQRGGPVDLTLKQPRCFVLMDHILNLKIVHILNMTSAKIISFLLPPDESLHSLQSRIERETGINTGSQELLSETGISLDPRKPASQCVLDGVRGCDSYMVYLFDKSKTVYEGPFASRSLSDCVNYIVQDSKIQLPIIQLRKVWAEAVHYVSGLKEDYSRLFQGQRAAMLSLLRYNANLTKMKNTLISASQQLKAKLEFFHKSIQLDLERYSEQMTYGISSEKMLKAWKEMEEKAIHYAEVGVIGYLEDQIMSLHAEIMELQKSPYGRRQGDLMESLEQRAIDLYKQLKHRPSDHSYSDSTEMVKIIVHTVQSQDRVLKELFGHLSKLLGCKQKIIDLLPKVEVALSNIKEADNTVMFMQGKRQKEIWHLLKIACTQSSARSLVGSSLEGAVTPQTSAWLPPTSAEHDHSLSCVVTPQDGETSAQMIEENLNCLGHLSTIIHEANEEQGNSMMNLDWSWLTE
# [6] = target: T3, Inhibitor of nuclear factor kappa-B kinase subunit alpha (Homo sapiens); conditions: at 10 µM
# [7] = target: T4, Inhibitor of nuclear factor kappa-B kinase subunit beta (Homo sapiens) (UniProt O14920); conditions: at 1 µM
# T4 sequence (whole entry): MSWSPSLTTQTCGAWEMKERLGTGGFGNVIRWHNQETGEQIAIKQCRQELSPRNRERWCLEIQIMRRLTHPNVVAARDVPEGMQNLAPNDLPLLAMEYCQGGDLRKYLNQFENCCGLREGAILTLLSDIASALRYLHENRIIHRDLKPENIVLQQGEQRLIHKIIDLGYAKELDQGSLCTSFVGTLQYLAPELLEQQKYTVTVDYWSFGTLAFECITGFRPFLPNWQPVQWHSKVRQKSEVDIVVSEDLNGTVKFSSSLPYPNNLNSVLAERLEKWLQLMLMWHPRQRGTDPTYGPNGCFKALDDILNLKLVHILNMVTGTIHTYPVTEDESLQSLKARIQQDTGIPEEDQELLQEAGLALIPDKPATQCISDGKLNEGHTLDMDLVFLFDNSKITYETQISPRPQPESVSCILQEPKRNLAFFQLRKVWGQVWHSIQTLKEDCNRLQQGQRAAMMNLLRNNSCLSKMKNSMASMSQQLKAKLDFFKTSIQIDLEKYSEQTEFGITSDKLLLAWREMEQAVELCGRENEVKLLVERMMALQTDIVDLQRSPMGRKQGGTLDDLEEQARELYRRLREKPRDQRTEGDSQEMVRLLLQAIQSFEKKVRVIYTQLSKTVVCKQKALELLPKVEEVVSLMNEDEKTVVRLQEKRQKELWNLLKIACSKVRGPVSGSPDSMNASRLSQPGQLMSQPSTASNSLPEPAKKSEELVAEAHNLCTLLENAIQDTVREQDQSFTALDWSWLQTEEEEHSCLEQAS
# [8] = target: T4, Inhibitor of nuclear factor kappa-B kinase subunit beta (Homo sapiens); conditions: at 10 µM
# [9] = target: Insulin receptor (Homo sapiens) (UniProt P06213); conditions: at 1 µM
# Sequence of Insulin receptor (Homo sapiens) (P06213 28-758 limits assumed): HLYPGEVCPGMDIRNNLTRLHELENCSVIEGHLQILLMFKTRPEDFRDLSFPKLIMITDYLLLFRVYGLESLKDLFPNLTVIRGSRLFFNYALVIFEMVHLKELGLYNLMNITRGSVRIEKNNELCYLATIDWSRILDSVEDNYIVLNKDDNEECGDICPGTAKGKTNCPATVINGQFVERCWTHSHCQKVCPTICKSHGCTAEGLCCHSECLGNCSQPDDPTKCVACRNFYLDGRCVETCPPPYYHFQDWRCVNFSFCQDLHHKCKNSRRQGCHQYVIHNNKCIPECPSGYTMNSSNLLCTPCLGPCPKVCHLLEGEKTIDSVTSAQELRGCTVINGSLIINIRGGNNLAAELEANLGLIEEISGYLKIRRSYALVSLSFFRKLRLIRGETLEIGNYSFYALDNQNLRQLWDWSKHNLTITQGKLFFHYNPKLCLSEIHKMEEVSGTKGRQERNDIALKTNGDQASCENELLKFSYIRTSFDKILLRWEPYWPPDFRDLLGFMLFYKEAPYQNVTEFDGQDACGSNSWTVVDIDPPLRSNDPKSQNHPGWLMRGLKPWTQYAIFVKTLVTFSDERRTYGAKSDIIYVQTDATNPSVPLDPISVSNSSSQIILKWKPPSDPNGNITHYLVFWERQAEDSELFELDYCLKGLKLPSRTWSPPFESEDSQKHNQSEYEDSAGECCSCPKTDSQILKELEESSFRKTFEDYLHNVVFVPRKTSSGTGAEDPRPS
# Sequence of Insulin receptor (Homo sapiens) (P06213 763-1382 limits assumed): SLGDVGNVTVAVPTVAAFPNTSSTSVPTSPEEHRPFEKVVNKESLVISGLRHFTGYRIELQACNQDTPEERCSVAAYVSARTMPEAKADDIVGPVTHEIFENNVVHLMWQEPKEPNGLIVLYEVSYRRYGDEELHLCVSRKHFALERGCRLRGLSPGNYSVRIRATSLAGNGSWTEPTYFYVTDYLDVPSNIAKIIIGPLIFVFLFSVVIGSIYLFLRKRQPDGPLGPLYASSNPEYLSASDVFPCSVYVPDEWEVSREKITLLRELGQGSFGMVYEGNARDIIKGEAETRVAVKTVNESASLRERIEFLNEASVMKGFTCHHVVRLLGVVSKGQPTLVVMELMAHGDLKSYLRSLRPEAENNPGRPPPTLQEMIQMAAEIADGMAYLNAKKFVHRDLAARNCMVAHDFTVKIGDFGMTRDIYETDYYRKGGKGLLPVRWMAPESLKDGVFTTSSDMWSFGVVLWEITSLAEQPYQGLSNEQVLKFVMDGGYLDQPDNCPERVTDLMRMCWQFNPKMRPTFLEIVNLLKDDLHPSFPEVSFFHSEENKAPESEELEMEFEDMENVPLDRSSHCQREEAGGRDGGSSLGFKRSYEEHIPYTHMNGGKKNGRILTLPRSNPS
smiles,measurement,setting,value
O=C(O)/C=C/c1cc(Br)c(Br)c(Br)c1Br,residual activity,[1],69%
same,residual activity,[2],58%
same,residual activity,[3],101%
same,residual activity,[4],97%
same,residual activity,[5],98%
same,residual activity,[6],35%
same,residual activity,[7],105%
same,residual activity,[8],65%
same,residual activity,[9],144%
